Source: the supplement of paper PMC10681739

What was measured:
ETS1 [1] = target: T1, ETS1 (UniProt P14921); assay: ETS1 binding intensity (PBM fluorescence), ETS1 alone (arbitrary fluorescence units); higher = stronger binding; details: ETS1 concentration 1 nM; RUNX1 concentration 0 nM
T1 sequence: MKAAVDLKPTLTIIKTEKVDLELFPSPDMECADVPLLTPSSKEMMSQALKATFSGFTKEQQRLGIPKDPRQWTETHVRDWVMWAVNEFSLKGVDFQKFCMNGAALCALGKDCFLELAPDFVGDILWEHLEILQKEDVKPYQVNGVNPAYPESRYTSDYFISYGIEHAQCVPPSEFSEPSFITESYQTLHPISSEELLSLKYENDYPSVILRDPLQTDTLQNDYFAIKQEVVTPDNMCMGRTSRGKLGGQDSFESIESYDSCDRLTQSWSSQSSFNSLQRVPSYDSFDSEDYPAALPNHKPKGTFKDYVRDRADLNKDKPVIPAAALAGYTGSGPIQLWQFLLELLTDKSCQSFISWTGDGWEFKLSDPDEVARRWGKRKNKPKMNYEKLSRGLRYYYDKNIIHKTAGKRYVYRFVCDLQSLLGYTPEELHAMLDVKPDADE

RUNX1 [2] = target: RUNX1 (UniProt Q01196); assay: RUNX1 binding intensity (PBM fluorescence), RUNX1 alone (arbitrary fluorescence units); higher = stronger binding; details: RUNX1 concentration 2 nM; ETS1 concentration 0 nM
RUNX1, sequence (Q01196 whole entry): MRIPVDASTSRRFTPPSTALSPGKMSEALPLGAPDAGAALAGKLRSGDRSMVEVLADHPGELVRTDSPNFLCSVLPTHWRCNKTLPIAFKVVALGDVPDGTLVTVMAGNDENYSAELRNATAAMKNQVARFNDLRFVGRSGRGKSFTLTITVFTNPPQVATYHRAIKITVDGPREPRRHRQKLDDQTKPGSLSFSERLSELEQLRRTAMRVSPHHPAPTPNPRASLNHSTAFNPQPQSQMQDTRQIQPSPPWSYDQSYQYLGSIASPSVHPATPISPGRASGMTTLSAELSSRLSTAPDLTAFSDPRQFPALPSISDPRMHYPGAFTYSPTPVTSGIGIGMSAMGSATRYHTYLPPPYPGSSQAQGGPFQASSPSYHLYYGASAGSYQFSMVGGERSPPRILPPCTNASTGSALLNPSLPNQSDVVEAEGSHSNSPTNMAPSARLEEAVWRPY
Description: (§1)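 Cooperative gcPBM on 36-bp genomic probes with neighbouring ETS1 and RUNX1 sites. Recombinant human RUNX1 (2 nM) was incubated alone or with ETS1 (25 nM) and detected with anti-RUNX1 antibody plus Alexa488 secondary. Values are medians over 4 replicate spots; the RUNX1+ETS1 data were normalised to the RUNX1-only data. The probes sit in constant array flanks that are not printed.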

RUNX1 [3] = target: RUNX1 (UniProt Q01196); assay: RUNX1 binding intensity (PBM fluorescence) in presence of ETS1, normalised to RUNX1-only experiment (arbitrary fluorescence units); higher = stronger binding; details: RUNX1 concentration 2 nM; ETS1 concentration 25 nM
Description: as §1

ETS1 [4] = target: T1, ETS1; assay: ETS1 binding intensity (PBM fluorescence) in presence of RUNX1, normalised to ETS1-only experiment (arbitrary fluorescence units); higher = stronger binding; details: ETS1 concentration 1 nM; RUNX1 concentration 25 nM
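Wherever RUNX1 binding intensity (PBM fluorescence) in presence of ETS1, normalised to RUNX1-only experiment is given: Full-length recombinant human ETS1 or RUNX1 bound to double-stranded 36-bp genomic probes on microarrays, detected by protein-specific primary antibody and Alexa488 secondary, spot fluorescence as median of four replicate spots.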
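Wherever RUNX1 binding intensity (PBM fluorescence), RUNX1 alone is given: Full-length recombinant human RUNX1 bound to double-stranded 36-bp genomic probes on a high-density microarray, scored as Alexa488 fluorescence per spot via anti-RUNX1 antibody, median of four replicate spots.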

Sequence	ETS1 binding intensity (ETS1 [1])	RUNX1 binding intensity (RUNX1 [2])	RUNX1 binding intensity (RUNX1 [3])	ETS1 binding intensity (ETS1 [4])
GATATGGCAGGAAGTAGGGCCTGGAAACCGCACGGC	3390	954	2000	
CCTGGGGGGCCGGAAGCCCCGCTGCGGCCCCAGCCC	3060	737	1130	
AGGCTTCCGGCCACGCCCCCTTCCCGCGGTTGCTAG	704	748	2360	1140
GTAAGTAGGCCAGGAAGTGGTCACTGCAGCATGTGA	3740	722	1440	
TGAGCCTTGGAAGGAAATGATTCACCACAATACTGT	741	831	867	
GTCAGGGGAACAGGATGTGGGTGGGAGCCAGCCCCA	4250	729	2540	
CTGTGAGGCGGAAGTGGCGGGCTCTGTGGGCGCAAG	3860	703	1430	
ACCTCAAGCCCAGGATGTGGTTTGGCCACTATTGAG	1310	804	1680	
TAGCCACTAACCGGAAACGTTAAACCACAGCTCCGT	10100	1180	7440	
TGGGGGATGGCAGCAGGATGTGGTTATCTCAGAAAG	3330	814	1940	
TGAGAAAACAGGAAGCGCCCAGTCACCACAGAAAGC	2910	765	1330	
TGTATGAAAAAAACAGGAAACCACAGAGAACTGAGG	2210	1060	2060	
ACTCCTCCCGCTTCCGCTGCCGCAGCCGGTCGTAAC	1280	1310	3470	
TTGTGCTTCCTGCTCATGAGATTGCTAGCGGTTACT	491	803	1190	
GGTTGTAAGTTCACAGGATGTGGTGTGTCCCTGTGG	4130	827	1400	
